From PubChem
D2 ag-1: D2 dopamine receptor (human) agonism. P14416. HEK293 T-REx D2 cells, calcium flux agonist mode. activation, % at 2 µM. 340,000 tested, 0.53% active;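 active = activation over 3 SD above normal in the single-dose calcium agonist read, cut at about 30% in these data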; note: 0% is about no effect
Target sequence (P14416 whole entry, looked up): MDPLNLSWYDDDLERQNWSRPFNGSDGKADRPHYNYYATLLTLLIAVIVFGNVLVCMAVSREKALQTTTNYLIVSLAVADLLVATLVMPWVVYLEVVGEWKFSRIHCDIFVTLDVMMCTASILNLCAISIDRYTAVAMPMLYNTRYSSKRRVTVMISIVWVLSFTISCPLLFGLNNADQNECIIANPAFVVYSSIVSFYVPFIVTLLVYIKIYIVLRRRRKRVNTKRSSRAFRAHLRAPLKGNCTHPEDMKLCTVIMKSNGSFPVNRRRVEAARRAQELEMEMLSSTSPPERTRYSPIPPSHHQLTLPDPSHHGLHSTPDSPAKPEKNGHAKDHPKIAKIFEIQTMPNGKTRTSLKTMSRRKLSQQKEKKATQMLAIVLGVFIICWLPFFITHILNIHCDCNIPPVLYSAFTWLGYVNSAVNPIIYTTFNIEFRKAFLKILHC
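Tetracycline-induced HEK293 T-REx cells with force-coupled D2 receptor, plated overnight at 30 C, loaded with no-wash calcium dye. After a 10 s baseline, compound was pin-added and calcium flux read kinetically for 180 s; calcium rises flagged agonists.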
D2 ag-2: activates the human D2 dopamine receptor | P14416 | 360,000 tested, 0.084% active | DiscoveRx PathHunter D2 beta-arrestin, luminescence, 90 min; 100% = 57 uM dopamine signal | activation, % (concentration not given with the values); in the data active = activation above about 40%; inconclusive = between about 15% and that limit
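DiscoveRx PathHunter D2 beta-arrestin cells (2,100/well) attached overnight, then compound-stimulated 90 min at 37 C in HBSS/10 mM HEPES/0.1% Tween-20 buffer; beta-galactosidase complementation read by luminescence after 1 h at ambient temperature. Dopamine 57 uM final (EC100) as control.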
D2 antagonist: D2 dopamine receptor (human) antagonism | P14416 | inhibition, % at 10 µM | HEK293 TREx D2 cells, calcium flux, dopamine EC80 | AID 485344 | 340,000 tested, 2% active; in the data active = inhibition above about 30%; inactive = below that, where a call was filed; note: 0% is about no effect
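Tetracycline-induced HEK293 T-REx cells expressing D2 force-coupled to calcium signalling were dye-loaded, exposed to compound for 180 s, then challenged with an EC80 of dopamine; calcium flux was followed kinetically for a further 180 s.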
D2 PAM-1: positive allosteric modulators of human D2 dopamine receptor; potentiation, % at 10 µM; HEK293 T-REx D2, calcium flux, EC20 dopamine potentiation; 340,000 tested, 0.34% active;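 active = potentiation over 3 SD above the plate norm, cut at about 30% in these data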; note: 0% is about no effect
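Potentiation of an EC20 dopamine calcium response is measured in a force-coupled, tetracycline-inducible Hek293 Trex D2 line. Compound-only kinetic reads over 180 s flag agonists before dopamine addition.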
D2 PAM-2: positive allosteric modulators of human D2 dopamine receptor; P14416; DiscoveRx D2 beta-arrestin cells, luminescence, 90 min; 100% = 57 uM dopamine signal; potentiation, % (no concentration beside the values); 360,000 tested, 0.23% active; AID 624464; in the data active = potentiation above about 50%; inconclusive = mostly about 30% to 49%
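PathHunter beta-arrestin assay in DiscoveRx D2 cells. Compounds were added with an EC20 of dopamine (50 nM final) for 90 min at 37 deg C. Luminescence was read 1 h after detection reagent, with 57 uM dopamine as the EC100 control.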
Numbers without * were called inactive; u = inconclusive; x = no result given. This is a sample that favours compounds with a hit; in the whole collection about 2.4% have one here.

SMILES	D2 ag-1	D2 ag-2	D2 antagonist	D2 PAM-1	D2 PAM-2
O=C(Nc1ccc(S(=O)(=O)N2CCCCC2c2cccnc2)cc1)c1ccc(F)cc1 (configuration not stated)	-0.1	x	x	-0.5	x
Cc1nn(CC(=O)NCCCc2ccccc2)c(=O)c2cc3occc3n12	0.0	2.7	32.4*	-12.0	-6.9
Cc1cc(S(=O)(=O)C(CNC(=O)c2ccc(OC(C)C)cc2)c2cccs2)ccc1F (configuration not stated)	1.7	x	x	4.7	x
CCOC(=O)c1ccc(NS(=O)(=O)c2ccc(Br)s2)cc1	-1.2	x	x	-1.4	x
CCCN(CCC)C(=O)Cc1ccc(F)cc1	-0.4	-3.5	18.4	0.3	-1.9
CC1CCN(CCOCCOc2ccccc2-c2ccccc2)CC1	-0.1	-2.6	55.8*	-27.1	-45.0
CN(C)/C=N/c1cc(=O)[nH]c(=O)n1CC1CC1	0.5	-1.2	-8.6	-1.0	-7.3
CCCCOc1ccc(C(=O)NCc2nnnn2-c2ccc(C)c(C)c2)cc1	0.2	x	x	13.1	x
O=C(NC1=C(Nc2ccc(F)cc2)C(=O)c2ccccc2C1=O)c1ccc(Cl)cc1	0.0	9.7	-4.3	-0.8	70.3*
COc1cc2ccnc(Cc3cccc(OC)c3OC)c2cc1OC	1.4	15.0	-4.3	0.3	55.3*
Cc1cc(=O)[nH]c(SCC(=O)Nc2ccc3c(c2)CCC3)c1C#N	0.3	5.0	35.7*	6.0	1.0
COC(=O)CC(NS(=O)(=O)c1cccs1)c1ccccc1Cl (configuration not stated)	0.0	-4.9	34.7*	-3.8	-5.0
COc1ccc(Cl)c2c1[nH]c1nc(SCc3cccnc3)nnc12	2.5	-4.8	17.4	-7.5	-6.2
COC(=O)C1=C(C(=O)c2ccc(C)cc2)C(c2ccc(OC)c(OC)c2)n2nnnc2N1 (configuration not stated)	0.6	-4.5	32.8*	-15.7	-23.0
CCC1CCCCN1CCCNC(=O)c1cc2c(=O)oc3ccc(C)cc3c2s1 (configuration not stated)	0.8	3.2	35.5*	-1.7	-24.4
CCCNC(=O)C(Cc1ccc(Cl)cc1)NC(=O)c1ccc(-c2ccccc2)cc1 (configuration not stated)	0.0	-0.1	-1.8	-2.4	1.4
Cc1ccc(S(=O)(=O)c2nc(-c3ccccc3)oc2N2CCCCCC2)cc1	0.6	x	x	-3.6	x
O=C(O)C1C2C=CC(C2)C1C(=O)NCCCc1ccccc1 (configuration not stated)	1.4	0.9	-25.6	1.0	-8.6
CCc1cccc(C)c1NC(=O)CN1C(=O)C2(SCC(=O)N2c2cc(C)cc(C)c2)c2ccccc21 (configuration not stated)	x	x	x	-2.6	x
Cc1c(N2C(=O)c3ccc(Br)cc3C2=O)c(=O)n(-c2ccccc2)n1C	0.3	1.7	-6.2	18.8	12.4
S=C(Nc1ccc(Cl)cc1Cl)NC1CCN(Cc2ccccc2)CC1	2.4	-1.5	74.7*	-26.0	-28.2
O=C(N/N=C/c1c(O)ccc2ccccc12)c1cccnc1	8.0	-2.6	-12.1	3.7	-2.2
COc1ccc(OCC(=O)N/N=C(/C)Cc2ccccc2)cc1	0.1	-5.4	31.6*	7.3	-3.5
CCN1CCN(c2nc(Nc3ccccc3)nc(N)c2[N+](=O)[O-])CC1	-2.2	-6.9	84.2*	-19.8	-34.8
CC1=C(C(=O)OCc2ccc3c(c2)OCO3)C(c2ccccc2)NC(=O)N1 (configuration not stated)	0.8	u	44.5*	6.4	52.8*
SMILES	D2 ag-1	D2 ag-2	D2 antagonist	D2 PAM-1	D2 PAM-2
O=C(Oc1ccc(-c2nnco2)cc1)N1CCCCC1	0.9	-2.1	15.7	34.5*	-9.2
COc1ccc(NC(=O)c2ccc(-c3nc(CSc4ccc(C)cc4)c(C)o3)cc2)cc1Cl	1.2	x	x	x	x
Cc1cc(S(=O)(=O)Nc2ccc3c(c2)n(C)c(=O)n3C)ccc1F	-0.3	-4.1	-5.3	106.0*	-0.9
COc1ccc(/C(C)=N/Nc2nccnc2Cl)cc1	0.1	5.0	35.7*	10.4	-5.5
CCN(CC)c1ccc2cc(C(C)=O)c(=O)oc2c1	35.3*	-4.5	-29.3	10.6	-18.9
O=C(CCNS(=O)(=O)c1ccc2c(c1)CCCC(=O)N2)Nc1cccc(Cl)c1	-0.9	x	x	x	x
COc1cccc(Cn2c(CNS(=O)(=O)c3ccc(F)c(Cl)c3)nc3cccnc32)c1	x	x	x	8.8	x
Cc1cc(Nc2ccccc2)nn1C(=O)c1ccc(Cl)cc1	-0.5	0.6	20.2	-3.8	-5.5
Cc1cccc(OCc2nnc(SCC(=O)Nc3ccc(C)cc3C)o2)c1	-2.3	x	x	12.8	x
Cn1c(=O)oc2cc(S(=O)(=O)N3CCOCC3)ccc21	-0.5	-0.1	45.9*	-13.0	20.5
CCN1CCN(c2ccc([N+](=O)[O-])c(Sc3nc4ccccc4[nH]3)c2)CC1	-2.5	-5.9	86.8*	-24.5	-20.5
CCOC(=O)C1(CC2CCCCO2)CCN(C(=O)Nc2ccc(C(=O)OC)cc2)CC1 (configuration not stated)	0.4	-3.6	31.9*	-10.9	-5.1
CCN1CCN(C(=O)CS(=O)Cc2nc(-c3ccc(OC)cc3)oc2C)CC1 (configuration not stated)	-0.3	-5.0	39.9*	-14.4	-4.2
CCc1ccccc1NC(=O)c1cn(C)c(=O)c2ccccc12	0.2	x	x	x	x
c1ccc(-c2ccccc2OCCOCCN2CCCCC2)cc1	-0.5	-5.9	87.1*	-24.5	-26.4
COc1cc(NC(=O)c2ccc3c(SCC(=O)O)c4c(nc3c2)CCC4)cc(OC)c1OC	-0.5	-1.7	35.7*	-11.4	-10.0
COc1ccc(Cc2nnc(SCC(=O)c3ccccc3)o2)cc1	1.0	-3.8	8.0	-1.7	-3.4
N/C(Cc1ccc([N+](=O)[O-])cc1)=N\OC(=O)c1ccc2ccccc2c1	0.7	u	-4.6	-2.5	143.0*
O=C(COC(=O)/C=C/c1ccc(OC(F)F)cc1)NC(=O)NC1CCCCC1	x	-0.8	x	x	-2.9
CC(=O)SCC[N+](C)(C)C	4.2	-5.6	35.9*	-2.7	2.9
O=C(c1ccc(C(F)(F)F)cc1)C1CCCN(Cc2cccn2-c2ncccn2)C1 (configuration not stated)	1.0	-3.7	-37.0	-2.6	-16.1
CC1CCN(CCOCCOc2ccccc2Br)CC1	1.7	-4.2	13.4	-28.1	-17.9
CCOc1cccc(OCCCCN2CCCCC2)c1	1.4	-2.0	-10.0	-18.2	-32.9
Cc1ccc(-c2csc(NC(=O)C[n+]3cc(-c4ccc(C)cc4)n4c3CCC4)n2)cc1	-0.8	0.5	-18.8	-15.0	-11.7
OC(CNCC1COc2ccccc2O1)COc1ccc(Cl)cc1 (configuration not stated)	33.2*	-2.1	104.5*	-18.9	-3.6
